# Test results reported in PMC7862700, “An all-to-all approach to the identification of sequence-specific readers for epigenetic DNA modifications on cytosine”.
# Columns and labels:
# Assay in all cases: DAPPL (digital affinity profiling via proximity ligation, sequencing); 10 mM Tris-HCl pH 7.5, 50 mM NaCl, 1 mM DTT, 4% glycerol, room temperature, 30 min; GST-TFs on glutathione beads, 16-mer random dsDNA library, 0.1% formaldehyde crosslink after washing; high values mean tight binding
# FLI1 = biological target: T1, FLI1 (Homo sapiens, UniProt Q01543 1-452); conditions: protein: recombinant; tags: N-terminal GST; dsDNA, one strand shown
# T1 sequence: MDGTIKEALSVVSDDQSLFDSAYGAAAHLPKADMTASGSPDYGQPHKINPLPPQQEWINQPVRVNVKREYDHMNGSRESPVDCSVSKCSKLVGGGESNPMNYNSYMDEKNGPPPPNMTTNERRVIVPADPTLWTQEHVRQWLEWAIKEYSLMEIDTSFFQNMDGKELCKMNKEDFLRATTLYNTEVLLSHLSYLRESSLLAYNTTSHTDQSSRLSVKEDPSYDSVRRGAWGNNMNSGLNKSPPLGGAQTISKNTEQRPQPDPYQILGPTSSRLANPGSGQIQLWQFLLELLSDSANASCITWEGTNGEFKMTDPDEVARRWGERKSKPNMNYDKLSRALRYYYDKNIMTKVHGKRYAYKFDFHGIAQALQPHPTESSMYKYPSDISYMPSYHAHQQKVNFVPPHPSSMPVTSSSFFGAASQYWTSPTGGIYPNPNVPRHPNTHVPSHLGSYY
# Outline: (§1)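 Human transcription factors were made in yeast as GST fusions, captured on glutathione beads and barcoded with DNA. With a tag-only sample included, the pool was incubated with 200 nmole of a random double-stranded 16-mer DNA library in Tris/NaCl/DTT/glycerol buffer at room temperature for 30 min, then crosslinked with 0.1% formaldehyde after washing, ligated by proximity, amplified and sequenced. For binding signal, each hexamer's read frequency for a factor is divided by its frequency for the tag-only sample.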
# ELK1 = biological target: T2, ELK1 (Homo sapiens, UniProt P19419 1-428); conditions: protein: recombinant; tags: N-terminal GST; dsDNA, one strand shown
# T2 sequence: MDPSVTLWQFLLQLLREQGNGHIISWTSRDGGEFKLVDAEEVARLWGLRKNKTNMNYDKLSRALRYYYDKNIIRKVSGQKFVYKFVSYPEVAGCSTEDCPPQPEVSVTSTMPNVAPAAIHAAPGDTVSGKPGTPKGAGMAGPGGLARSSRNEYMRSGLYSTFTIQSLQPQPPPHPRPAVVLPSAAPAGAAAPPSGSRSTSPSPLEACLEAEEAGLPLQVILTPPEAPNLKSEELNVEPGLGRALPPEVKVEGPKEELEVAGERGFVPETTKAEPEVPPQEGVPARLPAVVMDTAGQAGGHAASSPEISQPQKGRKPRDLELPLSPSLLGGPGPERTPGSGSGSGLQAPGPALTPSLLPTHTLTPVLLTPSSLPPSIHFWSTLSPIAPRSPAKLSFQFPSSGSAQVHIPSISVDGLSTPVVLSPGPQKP
# Outline: as §1
# GABPA = biological target: T3, GABPA (Homo sapiens, UniProt Q06546 1-454); conditions: protein: recombinant; tags: N-terminal GST; dsDNA, one strand shown
# T3 sequence: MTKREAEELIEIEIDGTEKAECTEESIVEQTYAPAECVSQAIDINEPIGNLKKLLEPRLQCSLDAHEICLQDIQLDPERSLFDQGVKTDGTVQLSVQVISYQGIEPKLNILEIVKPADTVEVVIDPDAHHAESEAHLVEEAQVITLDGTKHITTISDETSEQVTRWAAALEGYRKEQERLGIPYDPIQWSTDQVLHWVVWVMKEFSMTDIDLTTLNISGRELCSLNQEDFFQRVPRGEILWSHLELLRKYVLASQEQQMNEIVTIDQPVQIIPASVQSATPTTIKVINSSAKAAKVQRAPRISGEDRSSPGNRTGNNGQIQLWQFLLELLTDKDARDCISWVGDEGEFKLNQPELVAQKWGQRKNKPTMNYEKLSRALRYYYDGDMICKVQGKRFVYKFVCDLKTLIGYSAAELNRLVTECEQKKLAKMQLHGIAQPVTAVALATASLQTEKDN
# Outline: as §1
# ERG = biological target: T4, ERG (Homo sapiens, UniProt P11308 1-479); conditions: protein: recombinant; tags: N-terminal GST; dsDNA, one strand shown
# T4 sequence: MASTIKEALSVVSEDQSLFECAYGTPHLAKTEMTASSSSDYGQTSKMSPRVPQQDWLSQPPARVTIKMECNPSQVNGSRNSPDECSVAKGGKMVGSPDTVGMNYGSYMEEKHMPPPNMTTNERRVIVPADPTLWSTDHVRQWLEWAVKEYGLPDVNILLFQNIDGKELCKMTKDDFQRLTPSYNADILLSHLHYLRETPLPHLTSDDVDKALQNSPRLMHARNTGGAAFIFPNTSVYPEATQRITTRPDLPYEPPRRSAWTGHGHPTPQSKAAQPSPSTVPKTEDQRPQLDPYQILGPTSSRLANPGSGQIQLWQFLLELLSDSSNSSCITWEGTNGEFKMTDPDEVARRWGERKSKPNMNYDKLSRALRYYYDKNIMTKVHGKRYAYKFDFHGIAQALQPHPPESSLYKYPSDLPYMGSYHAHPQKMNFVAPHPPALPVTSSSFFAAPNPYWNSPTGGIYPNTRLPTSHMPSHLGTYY
# Outline: as §1
# ELF1 = ELF1 (Homo sapiens, UniProt P32519 1-619); conditions: protein: recombinant; tags: N-terminal GST; dsDNA, one strand shown
# ELF1, sequence (P32519 whole entry): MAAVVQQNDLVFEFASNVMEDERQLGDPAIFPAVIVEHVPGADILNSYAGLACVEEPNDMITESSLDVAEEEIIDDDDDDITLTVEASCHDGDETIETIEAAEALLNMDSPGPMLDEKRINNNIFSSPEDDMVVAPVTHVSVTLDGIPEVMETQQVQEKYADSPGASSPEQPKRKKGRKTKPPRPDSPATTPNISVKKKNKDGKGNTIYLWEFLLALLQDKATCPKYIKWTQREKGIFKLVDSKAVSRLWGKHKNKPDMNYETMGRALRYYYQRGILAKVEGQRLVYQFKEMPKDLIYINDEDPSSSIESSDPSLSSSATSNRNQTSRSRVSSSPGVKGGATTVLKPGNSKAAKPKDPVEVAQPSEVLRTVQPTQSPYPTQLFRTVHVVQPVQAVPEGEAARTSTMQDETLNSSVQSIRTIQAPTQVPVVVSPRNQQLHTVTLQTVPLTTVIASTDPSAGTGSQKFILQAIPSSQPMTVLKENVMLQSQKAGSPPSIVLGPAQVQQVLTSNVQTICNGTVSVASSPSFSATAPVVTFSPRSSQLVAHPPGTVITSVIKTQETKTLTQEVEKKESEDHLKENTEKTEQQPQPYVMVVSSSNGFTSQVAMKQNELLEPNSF
# Outline: as §1
# EHF = biological target: T5, EHF (Homo sapiens, UniProt Q9NZC4 1-300); conditions: protein: recombinant; tags: N-terminal GST; dsDNA, one strand shown
# T5 sequence: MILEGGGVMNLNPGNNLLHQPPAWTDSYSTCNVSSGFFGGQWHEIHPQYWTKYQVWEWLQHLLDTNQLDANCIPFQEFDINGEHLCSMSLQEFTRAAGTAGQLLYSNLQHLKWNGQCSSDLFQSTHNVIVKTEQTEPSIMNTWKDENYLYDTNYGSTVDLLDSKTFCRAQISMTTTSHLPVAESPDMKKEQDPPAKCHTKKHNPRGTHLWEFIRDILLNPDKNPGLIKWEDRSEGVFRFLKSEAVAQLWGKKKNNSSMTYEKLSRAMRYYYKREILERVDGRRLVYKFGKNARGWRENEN
# Outline: as §1
# SPI1 = SPI1 (Homo sapiens, UniProt P17947 1-270); conditions: protein: recombinant; tags: N-terminal GST; dsDNA, one strand shown
# Outline: as §1
# SPIB = SPIB (Homo sapiens, UniProt Q01892 1-262); conditions: protein: recombinant; tags: N-terminal GST; dsDNA, one strand shown
# SPIB, sequence (Q01892 whole entry): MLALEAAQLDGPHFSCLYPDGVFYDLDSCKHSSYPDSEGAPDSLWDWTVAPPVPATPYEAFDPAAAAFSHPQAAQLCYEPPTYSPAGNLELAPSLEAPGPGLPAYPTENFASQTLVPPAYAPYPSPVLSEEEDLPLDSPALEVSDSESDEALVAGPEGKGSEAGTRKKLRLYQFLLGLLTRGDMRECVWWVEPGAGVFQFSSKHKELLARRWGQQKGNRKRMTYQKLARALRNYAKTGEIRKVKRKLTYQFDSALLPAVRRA
# Outline: as §1
# ELK3 = biological target: T6, ELK3 (Homo sapiens, UniProt P41970 1-407); conditions: protein: recombinant; tags: N-terminal GST; dsDNA, one strand shown
# T6 sequence: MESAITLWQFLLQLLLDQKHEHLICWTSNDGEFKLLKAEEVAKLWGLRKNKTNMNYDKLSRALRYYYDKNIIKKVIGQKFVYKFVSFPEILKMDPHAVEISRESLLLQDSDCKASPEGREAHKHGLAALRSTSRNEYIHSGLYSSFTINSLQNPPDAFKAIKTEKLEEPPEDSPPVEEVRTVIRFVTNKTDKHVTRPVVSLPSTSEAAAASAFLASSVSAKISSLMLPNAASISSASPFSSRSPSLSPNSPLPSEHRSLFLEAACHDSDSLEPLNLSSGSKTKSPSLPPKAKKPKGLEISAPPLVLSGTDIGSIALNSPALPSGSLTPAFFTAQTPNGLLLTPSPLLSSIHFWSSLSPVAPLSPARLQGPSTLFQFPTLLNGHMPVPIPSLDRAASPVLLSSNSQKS
# Outline: as §1
# ETV5 = ETV5 (Homo sapiens, UniProt P41161 1-510); conditions: protein: recombinant; tags: N-terminal GST; dsDNA, one strand shown
# ETV5, sequence (P41161 whole entry): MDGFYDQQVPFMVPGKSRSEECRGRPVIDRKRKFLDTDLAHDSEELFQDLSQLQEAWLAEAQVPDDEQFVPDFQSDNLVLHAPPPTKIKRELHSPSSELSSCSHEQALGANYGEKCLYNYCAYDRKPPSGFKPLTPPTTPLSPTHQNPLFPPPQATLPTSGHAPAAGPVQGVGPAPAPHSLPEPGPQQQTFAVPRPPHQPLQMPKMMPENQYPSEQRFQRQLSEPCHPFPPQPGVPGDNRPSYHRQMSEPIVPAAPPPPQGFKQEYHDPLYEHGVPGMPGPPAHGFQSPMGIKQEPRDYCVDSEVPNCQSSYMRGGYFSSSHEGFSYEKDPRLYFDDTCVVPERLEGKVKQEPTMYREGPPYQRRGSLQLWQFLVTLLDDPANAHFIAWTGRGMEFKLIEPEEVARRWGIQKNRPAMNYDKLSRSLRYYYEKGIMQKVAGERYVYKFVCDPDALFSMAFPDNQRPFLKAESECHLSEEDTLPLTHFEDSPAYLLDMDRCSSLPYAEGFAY
# Outline: as §1
# HSF1 = HSF1 (Homo sapiens, UniProt Q00613 1-529); conditions: protein: recombinant; tags: N-terminal GST; chain copies: 3; dsDNA, one strand shown
# HSF1, sequence (Q00613 whole entry): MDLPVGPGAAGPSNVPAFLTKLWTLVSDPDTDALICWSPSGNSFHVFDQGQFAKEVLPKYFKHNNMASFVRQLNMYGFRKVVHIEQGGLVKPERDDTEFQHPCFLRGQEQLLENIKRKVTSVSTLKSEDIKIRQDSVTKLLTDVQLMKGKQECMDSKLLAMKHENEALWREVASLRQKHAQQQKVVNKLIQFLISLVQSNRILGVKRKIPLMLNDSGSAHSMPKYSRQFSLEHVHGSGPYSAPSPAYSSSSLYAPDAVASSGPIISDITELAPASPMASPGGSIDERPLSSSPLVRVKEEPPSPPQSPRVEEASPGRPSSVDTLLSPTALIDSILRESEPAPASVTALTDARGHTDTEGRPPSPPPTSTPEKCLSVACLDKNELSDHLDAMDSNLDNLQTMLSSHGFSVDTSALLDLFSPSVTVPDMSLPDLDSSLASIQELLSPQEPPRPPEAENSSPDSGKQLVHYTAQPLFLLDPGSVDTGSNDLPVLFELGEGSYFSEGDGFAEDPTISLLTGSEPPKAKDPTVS
# Outline: as §1
# SPIC = biological target: T7, SPIC (Homo sapiens, UniProt Q8N5J4 1-248); conditions: protein: recombinant; tags: N-terminal GST; dsDNA, one strand shown
# T7 sequence: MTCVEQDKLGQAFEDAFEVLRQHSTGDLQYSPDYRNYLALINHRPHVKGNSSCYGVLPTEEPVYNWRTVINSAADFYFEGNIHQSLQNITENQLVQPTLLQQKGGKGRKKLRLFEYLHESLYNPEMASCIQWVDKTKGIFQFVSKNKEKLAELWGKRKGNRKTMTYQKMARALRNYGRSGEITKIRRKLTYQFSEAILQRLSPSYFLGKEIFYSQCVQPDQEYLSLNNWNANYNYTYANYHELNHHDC
# Outline: as §1
# ELF4 = ELF4 (Homo sapiens, UniProt Q99607 1-663); conditions: protein: recombinant; tags: N-terminal GST; dsDNA, one strand shown
# ELF4, sequence (Q99607 whole entry): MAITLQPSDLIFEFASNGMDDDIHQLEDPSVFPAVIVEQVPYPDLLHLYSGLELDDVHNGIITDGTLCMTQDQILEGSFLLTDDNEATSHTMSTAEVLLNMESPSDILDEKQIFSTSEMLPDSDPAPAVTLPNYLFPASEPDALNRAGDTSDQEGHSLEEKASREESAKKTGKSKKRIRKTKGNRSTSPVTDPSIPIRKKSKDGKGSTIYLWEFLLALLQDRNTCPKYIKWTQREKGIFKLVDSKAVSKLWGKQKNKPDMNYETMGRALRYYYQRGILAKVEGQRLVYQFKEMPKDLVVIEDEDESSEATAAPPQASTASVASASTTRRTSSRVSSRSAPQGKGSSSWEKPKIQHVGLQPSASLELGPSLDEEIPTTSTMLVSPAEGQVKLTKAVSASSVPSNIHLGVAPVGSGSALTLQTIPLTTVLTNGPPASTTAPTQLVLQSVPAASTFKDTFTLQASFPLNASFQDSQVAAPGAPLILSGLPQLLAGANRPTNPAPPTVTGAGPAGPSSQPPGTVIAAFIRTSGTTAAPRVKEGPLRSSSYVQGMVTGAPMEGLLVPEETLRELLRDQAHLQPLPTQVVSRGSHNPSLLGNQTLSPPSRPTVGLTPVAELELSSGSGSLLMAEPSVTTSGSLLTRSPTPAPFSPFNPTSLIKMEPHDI
# Outline: as §1
# ELK4 = biological target: T8, ELK4 (Homo sapiens, UniProt P28324-2 1-405); conditions: protein: recombinant; tags: N-terminal GST; dsDNA, one strand shown
# T8 sequence: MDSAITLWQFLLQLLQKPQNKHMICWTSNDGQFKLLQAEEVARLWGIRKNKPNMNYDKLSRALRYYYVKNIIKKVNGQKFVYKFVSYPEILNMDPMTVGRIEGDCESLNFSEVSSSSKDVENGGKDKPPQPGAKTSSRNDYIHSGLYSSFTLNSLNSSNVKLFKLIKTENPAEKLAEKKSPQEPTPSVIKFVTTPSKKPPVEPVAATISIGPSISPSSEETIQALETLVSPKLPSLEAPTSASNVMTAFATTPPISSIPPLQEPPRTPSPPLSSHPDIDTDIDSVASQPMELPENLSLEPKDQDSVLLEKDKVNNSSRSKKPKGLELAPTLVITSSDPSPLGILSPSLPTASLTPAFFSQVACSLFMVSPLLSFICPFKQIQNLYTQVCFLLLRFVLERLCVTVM
# Outline: as §1
# ETV2 = biological target: T9, ETV2 (Homo sapiens, UniProt O00321 1-342); conditions: protein: recombinant; tags: N-terminal GST; dsDNA, one strand shown
# T9 sequence: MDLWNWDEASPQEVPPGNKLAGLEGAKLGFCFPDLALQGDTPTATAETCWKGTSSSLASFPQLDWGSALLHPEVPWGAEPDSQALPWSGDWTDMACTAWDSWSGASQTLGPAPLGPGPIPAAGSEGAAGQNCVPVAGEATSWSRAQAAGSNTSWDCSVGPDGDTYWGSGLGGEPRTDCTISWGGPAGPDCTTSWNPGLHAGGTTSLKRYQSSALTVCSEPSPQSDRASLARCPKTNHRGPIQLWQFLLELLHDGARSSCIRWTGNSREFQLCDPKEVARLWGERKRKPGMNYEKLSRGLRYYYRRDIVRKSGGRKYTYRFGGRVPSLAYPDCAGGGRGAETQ
# Outline: as §1
# ELF3 = biological target: T10, ELF3 (Homo sapiens, UniProt P78545 1-371); conditions: protein: recombinant; tags: N-terminal GST; dsDNA, one strand shown
# T10 sequence: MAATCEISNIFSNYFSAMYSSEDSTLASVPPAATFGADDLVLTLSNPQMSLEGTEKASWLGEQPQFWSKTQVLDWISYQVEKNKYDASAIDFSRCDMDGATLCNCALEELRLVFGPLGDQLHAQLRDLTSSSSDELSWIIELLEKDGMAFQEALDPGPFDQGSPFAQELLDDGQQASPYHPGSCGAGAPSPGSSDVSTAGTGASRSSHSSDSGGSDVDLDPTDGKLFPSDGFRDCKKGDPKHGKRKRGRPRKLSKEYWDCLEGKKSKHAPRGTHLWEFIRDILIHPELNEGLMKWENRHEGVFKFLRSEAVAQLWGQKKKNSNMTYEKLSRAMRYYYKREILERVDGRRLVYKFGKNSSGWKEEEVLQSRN
# Outline: as §1
# CRX = CRX (Homo sapiens, UniProt O43186 1-299); conditions: protein: recombinant; tags: N-terminal GST; dsDNA, one strand shown
# CRX, sequence (O43186 whole entry): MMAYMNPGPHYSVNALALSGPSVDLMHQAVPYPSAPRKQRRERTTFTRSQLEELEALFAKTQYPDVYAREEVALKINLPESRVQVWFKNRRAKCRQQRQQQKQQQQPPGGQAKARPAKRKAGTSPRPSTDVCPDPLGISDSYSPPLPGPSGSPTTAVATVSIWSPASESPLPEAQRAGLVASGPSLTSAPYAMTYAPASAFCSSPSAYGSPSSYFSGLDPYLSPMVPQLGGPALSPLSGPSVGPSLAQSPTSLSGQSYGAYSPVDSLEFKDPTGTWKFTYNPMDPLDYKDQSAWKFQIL
# Outline: as §1
# ETV1 = ETV1 (Homo sapiens, UniProt P50549 1-477); conditions: protein: recombinant; tags: N-terminal GST; dsDNA, one strand shown
# ETV1, sequence (P50549 whole entry): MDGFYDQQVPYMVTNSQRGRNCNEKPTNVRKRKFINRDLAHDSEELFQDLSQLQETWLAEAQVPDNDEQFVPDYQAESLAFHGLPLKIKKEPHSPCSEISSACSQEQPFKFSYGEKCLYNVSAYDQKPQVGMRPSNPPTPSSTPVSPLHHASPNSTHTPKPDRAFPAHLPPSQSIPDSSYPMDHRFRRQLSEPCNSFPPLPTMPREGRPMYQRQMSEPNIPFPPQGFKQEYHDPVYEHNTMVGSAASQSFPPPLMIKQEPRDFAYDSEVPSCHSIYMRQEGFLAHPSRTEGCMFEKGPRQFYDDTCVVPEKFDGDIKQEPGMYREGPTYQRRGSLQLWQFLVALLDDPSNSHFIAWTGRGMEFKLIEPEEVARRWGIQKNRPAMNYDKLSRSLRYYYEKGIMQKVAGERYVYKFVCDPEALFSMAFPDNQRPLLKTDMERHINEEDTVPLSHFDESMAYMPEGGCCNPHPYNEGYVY
# Outline: as §1
Sequence,binding signal (FLI1),binding signal (ELK1),binding signal (GABPA),binding signal (ERG),binding signal (ELF1),binding signal (EHF),binding signal (SPI1),binding signal (SPIB),binding signal (ELK3),binding signal (ETV5),binding signal (HSF1),binding signal (SPIC),binding signal (ELF4),binding signal (ELK4),binding signal (ETV2),binding signal (ELF3),binding signal (CRX),binding signal (ETV1)
TAGGTT,"1.13 fold enrichment (6-mer frequency, TF over GST control)","1.04 fold enrichment (6-mer frequency, TF over GST control)","1 fold enrichment (6-mer frequency, TF over GST control)","1.11 fold enrichment (6-mer frequency, TF over GST control)","1.08 fold enrichment (6-mer frequency, TF over GST control)","1.08 fold enrichment (6-mer frequency, TF over GST control)","1.14 fold enrichment (6-mer frequency, TF over GST control)","1.13 fold enrichment (6-mer frequency, TF over GST control)","1.16 fold enrichment (6-mer frequency, TF over GST control)","1.13 fold enrichment (6-mer frequency, TF over GST control)","1.18 fold enrichment (6-mer frequency, TF over GST control)","1.16 fold enrichment (6-mer frequency, TF over GST control)","1.09 fold enrichment (6-mer frequency, TF over GST control)","1.12 fold enrichment (6-mer frequency, TF over GST control)","1.33 fold enrichment (6-mer frequency, TF over GST control)","1.14 fold enrichment (6-mer frequency, TF over GST control)","1.25 fold enrichment (6-mer frequency, TF over GST control)","1.13 fold enrichment (6-mer frequency, TF over GST control)"
TAAGGT,"1.12 fold enrichment (6-mer frequency, TF over GST control)","1.08 fold enrichment (6-mer frequency, TF over GST control)","1.14 fold enrichment (6-mer frequency, TF over GST control)","1.01 fold enrichment (6-mer frequency, TF over GST control)","1.04 fold enrichment (6-mer frequency, TF over GST control)","1.17 fold enrichment (6-mer frequency, TF over GST control)","1.02 fold enrichment (6-mer frequency, TF over GST control)","1.07 fold enrichment (6-mer frequency, TF over GST control)","1.13 fold enrichment (6-mer frequency, TF over GST control)","1.12 fold enrichment (6-mer frequency, TF over GST control)","1.1 fold enrichment (6-mer frequency, TF over GST control)","1.11 fold enrichment (6-mer frequency, TF over GST control)","1.19 fold enrichment (6-mer frequency, TF over GST control)","1.06 fold enrichment (6-mer frequency, TF over GST control)","1.08 fold enrichment (6-mer frequency, TF over GST control)","1.08 fold enrichment (6-mer frequency, TF over GST control)","1.38 fold enrichment (6-mer frequency, TF over GST control)","1.1 fold enrichment (6-mer frequency, TF over GST control)"
